Assay results taken from PubChem BioAssay (NCI).
This is part of a sample that, as a whole, favours compounds with a hit. Of some 83,000 tested, about 20% had one in any assay.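 Step 1: grow cells in 96-well plates. Step 2: add test compound at a single concentration. Step 3: incubate 48 h. Step 4: record percent growth.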 Unmarked numbers belong to inactive results. Calls of active or inactive are those of the source. How the source made its calls: active means growth percent below 10; inactive means the rest.

Legend:
Assay in all cases: NCI-60 one-dose screen, 48 h (100 = growth as untreated, 0 = no growth, -100 = all killed)
Conditions in all cases: 10 µM unless noted
[1] = system: RPMI-8226 leukemia
[2] = system: OVCAR-8 ovarian
[3] = system: OVCAR-5 ovarian
[4] = system: OVCAR-4 ovarian
[5] = system: SK-OV-3 ovarian
[6] = system: IGROV1 ovarian
[7] = system: OVCAR-3 ovarian
[8] = system: HS 578T breast
[9] = system: NCI/ADR-RES ovarian
[10] = system: T-47D breast

Structure (SMILES) | growth [1] | growth [2] | growth [3] | growth [4] | growth [5] | growth [6] | growth [7] | growth [8] | growth [9] | growth [10]
COC(=O)C[C@@H]1CC=CC(=O)/C1=C(O)/C=C/c1ccccc1 | 31.3% | 10.6% | -83.8% (active) | -10.7% (active) | 32.6% | -72.9% (active) | -92.5% (active) | 12.5% | 17.6% | -6.15% (active)
COc1ccc(C(=O)C(C)Br)cc1OC (stereo not given) | 85.5% | 88.3% | 84.7% | 84% | 115% | 76.5% | 61.5% | 95.2% | 96.1% | 82.6%
O=C1CC(C(F)(F)F)=NN1C(=O)c1nn(-c2ccc(Cl)cc2)cc1O | 71.6% | 71.9% | 87.6% | 79% | 75.4% | 88.7% | 65.7% | 106% | 72.4% | 84.8%
C=C(C)[C@@H]1C[C@H](O)Cc2cc(Cl)cc(Cl)c2N1 | 116% | 99.6% | 81.9% | 103% | 101% | 105% | 108% | 100% | 102% | 99.3%
COc1cc(C2NC(c3ccc(Cl)cc3)C(C)/C(=N/NC(N)=S)C2C)cc(OC)c1OC (stereo not given) | 74.2% | 87.3% | 98% | 87% | 101% | 89.7% | 98.6% | 98.1% | 94.1% | 82.7%
CCOC(=O)c1c(NC(=O)C2CCCCC2C(=O)O)sc2c1CCCC2 (stereo not given) | 105% | 96.7% | 106% | 100% | 97.9% | 105% | 106% | 103% | 106% | 103%
CC(C)C(=O)Cc1cnccn1 | 109% | 102% | 108% | 117% | 116% | 106% | 111% | 96.4% | 101% | 109%
Fc1ccc([C@@H]2CCNC[C@H]2COc2ccc3c(c2)OCO3)cc1 | 32.9% | 95.9% | 73.5% | 90% | 90.8% | 72% | 81.3% | 82.8% | 86.3% | 63.7%
O=C(Nc1nc(-c2ccc(Cl)cc2)cs1)c1cc(O)c(O)c(O)c1 | 17.1% | 15.5% | 62.6% | 27.8% | 43.4% | 15.7% | 40.1% | 61.9% | 13.6% | 25.4%
COc1ccc(-c2cn(-c3ccccc3)c(-c3ccccc3)n2)cc1OC | 25.8% | 75.3% | 119% | 67.3% | 209% | 83.7% | 37.2% | 103% | 86.2% | 131%
COc1ccc(-c2cc(Cc3cccs3)c(=O)n(Cn3cncn3)n2)cc1 | 98.7% | 92.9% | 88% | 98.5% | 103% | 122% | 113% | 106% | 101% | 93.9%
O=C(Nc1ccc(Cl)cc1)Nc1ccc(Nc2nncc3ccccc23)cc1 | 8.62% (active) | 18.2% | 85.6% | 11.1% | 38.2% | 39.7% | 17.6% | 58.3% | 36.2% | -6.32% (active)
CCC(C)CC(C)C(=O)c1c(O)ccn(OC)c1=O (stereo not given) | 69.3% | 66.3% | 86.8% | 44.9% | 86.7% | 65% | 47.1% | 93.2% | 57.1% | 82.9%
CCN1C(=O)c2ccc3c4c(ccc(c24)C1=O)C(=O)N(CCCNCc1ccccc1OC)C3=O | -23% (active) | -22.9% (active) | -90.6% (active) | -60.3% (active) | 11.1% | -63% (active) | -20.1% (active) | -31.2% (active) | 4.44% (active) | -50.5% (active)
N#Cc1cnc2cc(OC[C@H](O)CO)c(NC(=O)CC3CSSC3)cc2c1Nc1ccc(OCc2cccc(F)c2)c(Cl)c1 | -68.9% (active) | -54.6% (active) | -47.8% (active) | -62.9% (active) | -87.5% (active) | -41.8% (active) | -89.2% (active) | -44.7% (active) | 87.8% | -61.1% (active)
O=C(/C=C/c1ccc(O)c(O)c1)N1CCN(c2ccc(Cl)cc2)CC1 | 42% | 61.6% | 95.3% | 51.4% | 80.7% | 14.9% | 60.3% | 80.2% | 58.7% | 49.2%
Cc1c(C(N)=O)sc2ncn(Cc3ccccc3)c(=O)c12 | 59.5% | 110% | 101% | 111% | 106% | 2.39% (active) | 104% | 67.7% | 105% | 98.1%
COc1ccc(-c2nc3sccn3c2-c2ccnc(S(C)(=O)=O)n2)cc1 | 86.5% | 111% | 96.7% | 80.4% | 105% | 37.9% | 84.3% | 94.3% | 104% | 36.4%
COc1ccc(/C=C(\C#N)c2ccccc2)cc1 | 84.7% | 92% | 92.1% | 85.9% | 114% | 87.9% | 95.1% | 85.7% | 78% | 88.6%
COC(=O)CCC1=C(C)C(C)=N/C1=C\c1[nH]c(-c2ccc[nH]2)cc1OC | -61.8% (active) | 5.55% (active) | 22.7% | 11.8% | 16.2% | 18.4% | -34.5% (active) | -6.06% (active) | 6.26% (active) | 7.35% (active)
O=C(C(=O)N1CCCCC1)c1ccc(OC2OC(CO)C(O)C(O)C2O)cc1 (stereo not given) | 103% | 95.9% | 113% | 108% | 105% | 86.7% | 107% | 110% | 103% | 99.6%
CC(C)[C@]12O[C@H]1[C@@H]1O[C@]13[C@]1(O[C@H]1C[C@H]1C4=C(CC[C@@]13C)C(=O)OC4)[C@@H]2OC(=O)CN(C)C | 14.7% | 14.9% | 26.7% | 21.1% | 52.1% | -17.1% (active) | -1.74% (active) | -0.647% (active) | -5.71% (active) | 27.2%
Cc1ccc(C(=O)Nc2ccc(Cl)cc2C(=O)NCc2ccccc2)cc1 | 77.8% | 87.9% | 100% | 79.5% | 117% | 84.1% | 91.6% | 89.7% | 72.5% | 94%
COc1ccc(C2=NNC(c3cc(Cc4ccc(O)c(C5CC(c6ccc(OC)cc6)=NN5)c4)ccc3O)C2)cc1 (stereo not given) | 26.9% | 28.8% | 112% | 58.3% | 93.9% | 35.5% | 68.6% | 43% | 33.7% | 50.3%
CCC1=C(c2ccc(OC)cc2)C(C)(C)Oc2c1ccc(O)c2CN1CCCC1 | 0.544% (active) | 58% | 68.3% | 60% | 73.9% | 51.4% | 54.7% | 59.3% | 39.1% | -41.2% (active)
COc1cc(C(=O)/C=C/c2cccnc2Nc2ccccc2)cc(OC)c1OC | -40.3% (active) | -31.3% (active) | -71.2% (active) | -92.4% (active) | -3.48% (active) | -38.2% (active) | -98.5% (active) | 24.2% | 13.4% | -39.8% (active)
Fc1ccc(-c2nnc(-c3c(-c4ccc(F)cc4)nc4ncccn34)o2)cc1 | 92.5% | 95.7% | 87.3% | 106% | 112% | 106% | 110% | 115% | 97.3% | 95.4%
CCC1(c2ccccc2)Oc2ccccc2-n2c(C#N)c3ccccc3c2C1=O (stereo not given) | 92.6% | 98.4% | 108% | 99.8% | 91.4% | 93.9% | 103% | 105% | 95.6% | 91.7%
